From PubChem BioAssay
TMEM16A inh – inhibitors of mouse TMEM16A calcium-activated chloride channel; normalized B-score (activity score, 25-100; higher = stronger inhibition) at 10 µM; HEK293 TMEM16A/YFP iodide influx fluorescence, ionomycin; hit rate 1.2% among 310,000; Q8BHY3;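 active means ratio plate-corrected score three or more library SD toward inhibition, starting fluorescence score within five deviations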;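 further: score derived from kinetic fluorescence span divided by baseline fluorescence per well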
CHT allo act – allosteric activators of human choline transporter CHT; Q9GZV3; CHT-expressing cells, membrane potential dye, choline EC20; stronger effect = higher value; LV-AA mutant CHT in HEK293 cells; B-score at 10 µM; hit rate 0.49% among 310,000; AID 488977;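 active means initial fluorescence not abnormally high and integrated response B-score, plate-corrected, over 3 SD above library mean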
CHT inh – human CHT choline transport inhibition. B-score at 10 µM. CHT-expressing cells, membrane potential dye, choline response; stronger effect = lower value. Q9GZV3. hit rate 0.86% among 310,000;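 active means B-score over 3 SD under the library average, and starting fluorescence ratio not unusually high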;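 further: choline stimulus applied at its EC90 after an EC20 pre-addition; B-score computed on integrated fluorescence ratio after choline addition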
ANO1 activ – activators or potentiators of mouse TMEM16A chloride channel; HEK293 TMEM16A/YFP-H148Q/I152L, iodide quench fluorescence; stronger effect = lower value; hit rate 0.3% among 340,000; Q8BHY3; B-score at 10 µM; AID 623877;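 active means fluorescence-ratio B-score plate-corrected deviation score at least 3 library SD below zero, with starting fluorescence score within 5 deviations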;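 further: channel opened by trigger with iodide after compound preincubation; score built on the fluorescence ratio of max minus min over baseline; more negative score means more quench and so TMEM16A activation or potentiation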
CHT activ conf – human CHT activation, confirmatory screen; shares compounds with CHT allo act; CHT-expressing cells, membrane potential dye fluorescence (FDSS); % of choline EC20–EC90 response window; HEK293 expressing CHT LV-AA mutant; choline added at its EC20; activation, % at 10 µM; hit rate 91% among 2,500; AID 504833;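 active means primary screen active, with duplicate mean activation above negative control mean plus 3 SD, cut at about 11% in these data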
HEK293 MP dye – activity in parental HEK293 cells lacking CHT | shares compounds with CHT allo act | AID 623908 | ratio readout change at 10 µM, hits read low | membrane potential dye fluorescence (FDSS); measured after EC20 choline addition | hit rate 62% among 2,500;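 active means duplicate-averaged ratio beyond 3 SD from buffer wells, up or down, though filed actives are nearly all decreases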
Numbers stand for hits; . = inactive; / = not tested or not shown. Compounds with a hit are over-represented: about 2.4% of the library has one in this group of screens.

SMILES	TMEM16A inh	CHT allo act	CHT inh	ANO1 activ	CHT activ conf	HEK293 MP dye
Cc1ccc(-c2cnc(C3CC3)o2)cc1S(=O)(=O)Nc1ccccc1	.	.	.	.	/	/
COc1cc(OC)c2ccc(=O)oc2c1C(CC(=O)N1CCN(c2ccccc2)CC1)c1ccc2c(c1)OCO2 (configuration not stated)	.	.	.	.	33	.
COc1cc2c(cc1OC)C(C)=NCC2	.	13.7	.	.	60.0	-67.6
CC(C)c1ccccc1NC(=O)Cn1c(-c2ccccc2Cl)nc2ccccc21	.	.	.	.	21.6	.
CC1CCN(c2nc3c(c(=O)n(C)c(=O)n3C)n2Cc2ccccc2)CC1	.	6.61	.	.	.	.
Cc1cc(=O)oc(C)c1C(=O)NCCCN1CCN(c2ccccc2F)CC1	.	.	.	.	/	/
CC(C)(C)c1ccc(NC(=O)N2CCCN(c3c(Cl)cncc3Cl)CC2)cc1	.	.	.	.	12	.
COc1cc2c(cc1OC)C(c1cccs1)N(C(=S)NC(C)C)CC2 (configuration not stated)	.	8.7	.	.	14	.
Cc1cccc2[nH]c3c(N4CCC5(CC4)OCCO5)ncnc3c12	.	.	.	.	/	/
O=C(Nc1ccc(Cl)c(Cl)c1)N1CCOCC1	.	.	.	.	/	/
CCC(C(=O)Nc1cc(C)cc(C)n1)c1ccccc1 (configuration not stated)	.	.	.	.	/	/
CCOC(=O)c1ccc2[nH]c3c(c2c1)CN(C)CC3	.	6.8	.	.	32	-43
Cc1nnc(C)c2c(C)n(Cc3ccc4c(c3)OCO4)c(C)c12	.	8.06	.	.	54.3	-44.7
CC(=O)N1CCN(c2ccnc3cc(Cl)ccc23)CC1	.	8.58	.	.	65.3	-67.1
O=C(NNC(=O)c1ccccc1Cl)c1ccc2c(=O)n3c(nc2c1)CCC3	/	/	/	.	/	/
O=C(NC(=S)Nc1ccc2[nH]c(=O)[nH]c2c1)c1ccccc1Cl	.	.	.	.	/	/
O=C1CSC(=S)N1N=Cc1c(O)ccc2ccccc12	/	/	/	.	/	/
Cc1cccc(C(=O)Nc2scc(CC(C)C)c2C(=O)O)c1	.	.	.	.	/	/
COCCn1c(Cc2ccccc2)nnc1SCc1ccc([N+](=O)[O-])cc1	.	.	.	.	20.7	.
O=C(COC(=O)COc1cccc(Br)c1)NCc1ccc2c(c1)OCO2	/	/	/	.	/	/
Cc1cc(C)n2nc(CNS(=O)(=O)c3ccc(F)c(C)c3)nc2n1	.	.	.	.	/	/
Cc1ccc(N2CCN(S(=O)(=O)N(C)C)CC2)c(C)c1	.	.	.	.	/	/
N#C/C(=C(/O)CSc1ccccn1)c1nc2ccccc2s1	.	.	.	.	/	/
CS(=O)(=O)N(Cc1ccccc1)c1ccc(C(=O)NCCSc2ccccn2)cc1	.	.	.	.	/	/
CCN1CCN(c2cc(C)c3cc(NC(=O)c4ccncc4)ccc3n2)CC1	.	.	.	.	43.4	-26.4
SMILES	TMEM16A inh	CHT allo act	CHT inh	ANO1 activ	CHT activ conf	HEK293 MP dye
CN=C1c2c(-c3ccccc3)c3cc(OC)ccc3n2CCN1C	.	8	.	.	43	-53
CCN(CC)c1nc(-c2ccccc2)nc2c1sc(=S)n2CC	.	.	.	.	/	/
COC(=O)C/C=C/[C@@H](C)[C@@H](/C=N/OC[C@H]1O[C@H](c2ccccc2)C=C[C@@H]1Oc1ccc(OC)cc1)OC	.	.	.	/	/	/
CCN1CCN(C(=O)CCn2c(=O)c3cccn3c3cccnc32)CC1	.	.	.	.	58.2	-30.2
O=c1c2ccccc2nc(SCCN2CCCCC2)n1CCc1ccccc1	.	7.8	.	.	.	-27
O=C(c1nc2ccccn2c1CN1CCCC(O)C1)N1CCN(C2CCCCC2)CC1 (configuration not stated)	.	.	.	.	74.6	-57.3
COc1ccc(S(=O)(=O)NCc2ccc3c(c2)OCO3)cc1OC	.	.	.	.	/	/
CCCN(CC(=O)Nc1cc(Cl)cc(Cl)c1)CC(=O)Nc1ccc(F)c(F)c1F	.	.	.	.	/	/
